Data from PubChem BioAssay AID803 (The Scripps Research Institute Molecular Screening Center, 2007).
The whole screen tested about 140,000 compounds, of which about 680 (0.49%) were called active. No stated cut-off is given here; in the data, active means activation above about 5% (passing the limit was not always enough); inactive means the rest. The entries come from a sample that favours actives as a whole.

These compounds were tested against Galanin receptor type 2 (Homo sapiens) (UniProt O43603) (assay: human galanin receptor 2 activators – cell-based, primary screen (AID 803;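 further: 0% = vehicle buffer wells and 100% = reference agonist at full effect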)). Details: GALR2-expressing cells, agonist activation read-out; at 5.6 µM; active compounds read high.
Galanin receptor type 2 (Homo sapiens), sequence (O43603 whole entry, looked up): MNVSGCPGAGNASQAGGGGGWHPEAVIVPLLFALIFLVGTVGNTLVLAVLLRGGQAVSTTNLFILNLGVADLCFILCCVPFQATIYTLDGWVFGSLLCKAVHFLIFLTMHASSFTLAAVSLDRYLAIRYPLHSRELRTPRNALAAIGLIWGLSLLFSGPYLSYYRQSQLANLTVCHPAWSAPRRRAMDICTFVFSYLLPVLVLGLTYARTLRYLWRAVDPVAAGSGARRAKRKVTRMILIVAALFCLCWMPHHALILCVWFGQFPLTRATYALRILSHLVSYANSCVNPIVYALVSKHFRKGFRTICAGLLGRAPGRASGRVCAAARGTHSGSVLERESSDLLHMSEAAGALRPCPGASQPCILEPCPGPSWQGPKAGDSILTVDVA

| Structure (SMILES) | activation |
| --- | --- |
| Cc1ccc(-c2cn3cc([N+](=O)[O-])ccc3n2)cc1 | -1.19% (inactive) |
| COc1ccc(C2CC(c3ccccc3)=NN2C(=O)CSc2nccc(=O)[nH]2)cc1 (stereo unspecified) | 0.01% (inactive) |
| Cn1nccc1CNC(=O)c1ccnn1C | -2.14% (inactive) |
| CN1OC(COC(=O)c2ccc(Cl)cc2)CC1c1ccccc1 (stereo unspecified) | -1.93% (inactive) |
| COc1ccc(C(=O)Cn2nnc(-c3ccc(N4CCOCC4)cc3)n2)cc1OC | -0.59% (inactive) |
| O=C(Nc1ccccc1F)c1ccccc1-c1ccc(C(F)(F)F)cc1 | -0.53% (inactive) |
| Cc1ccc2sc(NNC(=O)c3ccc4c(c3)OCCO4)nc2c1C | -2.21% (inactive) |
| COc1ccc(C2CC(c3ccccc3)=NN2C(=O)c2ccc(Cl)c([N+](=O)[O-])c2)cc1 (stereo unspecified) | 4.95% (active) |
| CSc1ccc(/C=C/C(=O)NC23CC4CC(CC(C4)C2)C3)cc1 | -1.84% (inactive) |
| CCC(CC)C(=O)N1CCN(c2cccc(C)c2C)CC1 | -1.21% (inactive) |
| COc1cc(NC(=O)c2cc([N+](=O)[O-])ccc2Br)ccc1NC(=O)c1ccco1 | -2.01% (inactive) |
| COCC(=O)N=Nc1c(O)[nH]c2ccccc12 | -0.5% (inactive) |
| COc1ccc(Nc2nc(N)nc(CSC(=S)N3CCC(C)CC3)n2)cc1 | 0.01% (inactive) |
| O=C(O)c1cccc(N2C(=O)Nc3ccccc3N2O)c1 | -0.65% (inactive) |
| CCO/N=C(/C)c1c(O)cc(-c2ccccc2)n(-c2ccccc2)c1=O | 0.26% (inactive) |
| COc1ccccc1C1SCCN1C(=O)c1ccc([N+](=O)[O-])cc1 (stereo unspecified) | 0.57% (inactive) |
| COc1ccc(/C(N)=N/OC(=O)CCCc2ccccc2)cc1 | -0.21% (inactive) |
| CCCNC(=O)c1c(N)n(-c2ccc(S(N)(=O)=O)cc2)c2nc3ccccc3nc12 | 35.1% (active) |
| CCOc1ccc(Br)cc1S(=O)(=O)Nc1ccc(C(=O)OC(C)C(=O)N(C)c2ccccc2)cc1 (stereo unspecified) | -0.52% (inactive) |
| O=C(COC(=O)CCCNC(=O)c1ccc(Cl)cc1)Nc1cc(Cl)ccc1Cl | -0.66% (inactive) |
| c1ccc2c(c1)CSc1sccc1C2=C1CCNCC1 | -2.25% (inactive) |
| C=CCn1c(Oc2ccc(C(=O)OC)cc2)nc2c1c(=O)n(C)c(=O)n2C | 16.4% (active) |
| O=C(NC(=S)Nc1ccc(NC(=O)c2cccs2)cc1)c1ccc([N+](=O)[O-])cc1 | 13.8% (active) |

| Structure (SMILES) | activation |
| --- | --- |
| CCOC(=O)CSc1nc2sc3c(c2c(=O)[nH]1)CC(C)(C)OC3 | -2.5% (inactive) |
| CCOc1ccc2nc(Nc3nc4ccc(NC(C)=O)cc4s3)sc2c1 | 35.2% (active) |
| O=C1CC(NNc2ccccc2)C(=O)N1c1cccc(Cl)c1 (stereo unspecified) | -2.24% (inactive) |
| N=C(N)SCc1cccc2ccccc12 | -1.3% (inactive) |
| Cc1noc(/C=C/c2ccco2)c1S(=O)(=O)N1CCC(C(=O)Nc2ccc(Cl)cn2)CC1 | -1.28% (inactive) |
| CN(C)CCCn1c(N)c(C#N)c2nc(C#N)c(C#N)nc21 | 5.27% (inactive) |
| Cc1ccccc1N(C(=O)Cc1cccs1)C(C(=O)NC1CCCCC1)c1cn(C)nc1C (stereo unspecified) | -0.31% (inactive) |
| COc1cc(CN2CC(C)CC(C)C2)cc([N+](=O)[O-])c1O (stereo unspecified) | 0.36% (inactive) |
| Cn1c(=N)n(CC(O)c2ccccc2)c2ccccc21 (stereo unspecified) | -3.54% (inactive) |
| CCC(C)NC(=O)c1ccc(N2CCC3(CC2)OCCO3)c([N+](=O)[O-])c1 (stereo unspecified) | 1.63% (inactive) |
| CCCCOc1ccc(C(=O)NCC(=O)OCC(=O)N2CCN(S(=O)(=O)c3ccc(C)cc3C)CC2)cc1 | 7.56% (active) |
| FC(F)(F)c1cc(-c2cccs2)nc(NCc2ccco2)n1 | -1.85% (inactive) |
| O=C(Cn1nnc(-c2ccccc2)n1)NCc1ccccc1 | -0.65% (inactive) |
| CCc1cc(C(=O)OC)c(NC(=O)CC2Sc3ccc(C(F)(F)F)cc3NC2=O)s1 (stereo unspecified) | 1.46% (inactive) |
| COc1ccc(OCc2cn3c(C)cc(C)nc3n2)cc1 | -0.2% (inactive) |
| CC(=O)NCCC(=O)Nc1nc(C)c(Cc2ccc3c(c2)OCO3)s1 | -0.64% (inactive) |
| CCc1ccc(Oc2coc3cc(OC(=O)c4cc5ccccc5oc4=O)ccc3c2=O)cc1 | 0.76% (inactive) |
| CC(=O)NC(Cc1ccccc1)C(=O)NC1CCN(c2ncccc2[N+](=O)[O-])CC1 (stereo unspecified) | -0.16% (inactive) |
| OC(COc1cccc2ccccc12)CN1CCN(c2ccccn2)CC1 (stereo unspecified) | 14.5% (active) |
| Cc1cc2c(C)nc(N/N=C/c3ccccc3)nc2o1 | 0.45% (inactive) |
| Cc1cccc2cc(CN(Cc3cccs3)C(c3nnnn3C3CCCC3)C(C)C)c(=O)[nH]c12 (stereo unspecified) | -1.34% (inactive) |
| O=C(NCC1CCCO1)/C(=C/c1ccc(Cl)cc1)NC(=O)c1ccccc1 (stereo unspecified) | -1.2% (inactive) |
| CCCc1cc(=O)[nH]c(SCC(=O)N2CCN(S(=O)(=O)c3ccc(C)cc3C)CC2)n1 | 2.71% (inactive) |

| Structure (SMILES) | activation |
| --- | --- |
| O=S(=O)(c1ccc(F)cc1)N1CCN(C(=S)NC2CCCC2)CC1 | -1.23% (inactive) |
| COC(=O)c1ccc(NC(=O)Nc2ccc(C)cc2)cc1 | -1.78% (inactive) |
| CCOc1ccccc1N(CC(=O)Nc1ccccc1C(=O)OC)S(C)(=O)=O | -0.26% (inactive) |
| COc1ccc(C2CC(c3cccs3)=NN2C(=O)COC(=O)c2cc3ccccc3cc2O)cc1OC (stereo unspecified) | 0.22% (inactive) |
| Cc1ccc(C)c(N2CCN(S(=O)(=O)c3ccc4c(c3)oc(=O)n4C)CC2)c1 | -1.17% (inactive) |
| CC12CN3CC(C)(CN(C1)C3c1ccc(Cl)cc1Cl)C2=O (stereo unspecified) | -0.09% (inactive) |
| CSc1nc(-c2ccccc2)nc(C(Cl)Cl)n1 | 8.01% (active) |
| CNC(=S)N/N=C/c1ccc(OCc2ccccc2)c(Br)c1 | 7.44% (active) |
| O=C1c2cccc3cccc(c23)N1CN1CCN(c2ccccn2)CC1 | -1.31% (inactive) |
| O=C(N/N=C/c1ccc(O)cc1)/C(=C/c1ccc([N+](=O)[O-])cc1)NC(=O)c1ccccc1 | -1.29% (inactive) |
| Cc1ccc(C(C)NC(=O)Cn2nc(C)c([N+](=O)[O-])c2C)cc1 (stereo unspecified) | -0.83% (inactive) |
| CC(C)(C)c1ccc(C(=O)CSc2ncn[nH]2)cc1 | -1.49% (inactive) |
| CCn1c(SCc2ccc(C)cc2)nnc1-c1nn(-c2ccccc2)ccc1=O | -0.25% (inactive) |
| CCOc1ccc(Br)cc1CSC(=N)N | -1.41% (inactive) |
| CCN(/N=C/c1ccc(N(C)C)cc1)c1nc2ccccc2[nH]1 | -1.85% (inactive) |
| Cc1nn(-c2ccccc2)c(NC(=O)c2cccs2)c(-c2ccc(Cl)cc2)c1=O | -0.28% (inactive) |
| Cc1cc(C)nc(NC(=O)C(C)N2C(=O)c3ccccc3C2=O)n1 (stereo unspecified) | -2.31% (inactive) |
| CNC(=S)N/N=C/c1cn(Cc2ccc(C)cc2)c2ccccc12 | -1.46% (inactive) |
| COc1cccc(/C=N/NC(=O)CNC(=O)c2ccc(S(=O)(=O)N3CCOCC3)cc2)c1OC | -1.42% (inactive) |
| O=C(/C=C/c1ccc(Cl)cc1)N1CCN(c2ccccc2[N+](=O)[O-])CC1 | -1.19% (inactive) |
| CC(C)(C)c1ccc(C(=O)NCCn2c(N)c(C#N)c3nc4ccccc4nc32)cc1 | 6.59% (active) |
| COc1ccc(Nc2cc(C)nc(-n3nc(C)cc3C)n2)cc1 | 0.3% (inactive) |
| CC(=O)N(Cc1cccs1)C1CCOC(C)(C)C1 (stereo unspecified) | 36.2% (active) |

| Structure (SMILES) | activation |
| --- | --- |
| CC(C)NC(=O)C(=O)NCCCOC(C)C | -1.05% (inactive) |
| COc1ccccc1N1N=C(c2cccs2)CC1c1ccccc1 (stereo unspecified) | 13.1% (active) |
| CCC(=O)Nc1c(S(=O)(=O)c2ccccc2)c2nc3ccccc3nc2n1Cc1ccccc1 | 2.15% (inactive) |
| CCCCOc1ccc(C(=O)NCc2ccncc2)cc1 | -0.14% (inactive) |
| COc1ccc(C(C[N+](=O)[O-])n2nc(C)cc2C)cc1 (stereo unspecified) | 5.52% (active) |
| COc1cc(SC#N)ccc1N=Cc1c(C)[nH]n(-c2ccc(C)cc2)c1=O | 17.6% (active) |
| COc1ccc(C(=O)Nc2ncc3c(n2)-c2ccccc2CC3)cc1 | -1.58% (inactive) |
| Cc1ccc(C(=O)Nc2ccc(C)c(S(=O)(=O)N(C)C)c2)s1 | 0.14% (inactive) |
| Cc1cccc2cc(CN(Cc3ccc4c(c3)OCO4)Cc3nnnn3C3CCCC3)c(=O)[nH]c12 | 5.7% (active) |
| COc1ccc(C(=O)OCC(=O)NC(=O)CCSc2ccccc2)cc1 | -1.93% (inactive) |
| CCCCOc1ccc(C(=O)NN2CCN(C)CC2)cc1 | 0.08% (inactive) |
| OC(COc1cccc(OCC(O)CN2CCCC2)c1)CN1CCCC1 (stereo unspecified) | -0.12% (inactive) |
| COC(=O)CNC(=O)c1ccccc1[N+](=O)[O-] | -2.69% (inactive) |
| C=CCn1c(N)c(C(=O)OCC(C)C)c2nc3ccccc3nc21 | -3.82% (inactive) |
| Cc1c(C(=O)c2cccc([N+](=O)[O-])c2)c2ccccn2c1CCC#N | 0.65% (inactive) |
| CCCCCOc1ccc(CSC2=NCCN2)cc1[N+](=O)[O-] | 0.31% (inactive) |
| Cc1ccc(-c2cc(C(=O)NCc3cn(C)nc3C)c3cc(Br)ccc3n2)cc1 | 5.13% (active) |
| N=c1n(CCc2ccccc2)c2ccccc2n1Cc1ccccc1F | -1.04% (inactive) |
| COc1ccc(C(=O)CN2C(=O)NC(C)(c3ccc(C)cc3)C2=O)cc1OC (stereo unspecified) | 10.3% (active) |
| CCN(CC)c1ccc(S(=O)(=O)N2CCOCC2)cc1NC(=O)CSc1cccc[n+]1[O-] | -0.35% (inactive) |
| COC(=O)c1ccc(NC(=O)C(C)N2C(=O)c3ccccc3C2=O)cc1 (stereo unspecified) | 8.37% (active) |
| CCCCn1c(O)c(N=NC(=O)Cn2c(C(F)(F)F)nc3ccccc32)c2ccccc21 | -0.64% (inactive) |
